# Laboratory results reported in PubChem BioAssay AID1159580 (chemical genetic matrix, 2015).
# The campaign covered roughly 5,500 compounds. About 2,000 (36%) were called active. Another 18% or so got no clear call; they are omitted. Some of the results follow. Values without a mark were called inactive. Rule as the data show it: active = normalized growth mostly below about 0.91 (no sharp cut-off); inconclusive = no clear call, values can overlap the other calls; inactive = mostly above about 0.92.
# Experiment: chemical genetic growth profiling, strain panel (AID 1159580);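 also: tested at 20 µM; growth read once vehicle control cultures reached saturation at 30 °C; 1 = growth at the plate median or of vehicle wells; lower values mean less growth of the strain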
# Settings: growth OD
compound,measurement,setting,value
CCCc1nc2c(C)cc(-c3nc4ccccc4n3C)cc2n1Cc1ccc(-c2ccccc2C(=O)O)cc1,normalized growth,"S. cerevisiae deletion strains, locus YJR043C, strain POL32, stronger effect = lower value",0.991
same,normalized growth,"S. cerevisiae deletion strains, locus YJR066W, strain TOR1, stronger effect = lower value",0.952
same,normalized growth,"S. cerevisiae deletion strains, locus YKL068W, stronger effect = lower value",1.01
same,normalized growth,"S. cerevisiae deletion strains, locus YKL085W, strain MDH1 (second series), stronger effect = lower value",1.08 [resistant] (active)
same,normalized growth,"S. cerevisiae deletion strains, locus YKL085W, strain MDH1, stronger effect = lower value",1.08 [resistant] (active)
same,normalized growth,"S. cerevisiae deletion strains, locus YKL160W, strain elf1, stronger effect = lower value",1.03
same,normalized growth,"S. cerevisiae deletion strains, locus YKL190W, strain CNB1, stronger effect = lower value",1
same,normalized growth,"S. cerevisiae deletion strains, locus YKR001C, strain vps1, stronger effect = lower value",1.02
same,normalized growth,"S. cerevisiae deletion strains, locus YKR026C, strain gcn3, stronger effect = lower value",1.02
same,normalized growth,"S. cerevisiae deletion strains, locus YKR091W, strain srl3, stronger effect = lower value",1.01
same,normalized growth,"S. cerevisiae deletion strains, locus YLL001W, strain dnm1, stronger effect = lower value",1.01
same,normalized growth,"S. cerevisiae deletion strains, locus YLL026W, stronger effect = lower value",1
same,normalized growth,"S. cerevisiae deletion strains, locus YLL041C, strain sdh2, stronger effect = lower value",1.01
same,normalized growth,"S. cerevisiae deletion strains, locus YLR027C, strain aat2, stronger effect = lower value",1
same,normalized growth,"S. cerevisiae deletion strains, locus YLR039C, strain RIC1, stronger effect = lower value",0.975
same,normalized growth,"S. cerevisiae deletion strains, locus YLR058C, strain SHM2, stronger effect = lower value",1
same,normalized growth,"S. cerevisiae deletion strains, locus YLR102C, strain apc9, stronger effect = lower value",1
same,normalized growth,"S. cerevisiae deletion strains, locus YLR113W, strain HOG1, stronger effect = lower value",1
same,normalized growth,"S. cerevisiae deletion strains, locus YLR221C, strain rsa3, stronger effect = lower value",0.994
same,normalized growth,"S. cerevisiae deletion strains, locus YLR258W, strain gsy2, stronger effect = lower value",1.01
same,normalized growth,"S. cerevisiae deletion strains, locus YLR262C, strain YPT6 (second series), stronger effect = lower value",0.975
same,normalized growth,"S. cerevisiae deletion strains, locus YLR262C, strain YPT6, stronger effect = lower value",0.998
same,normalized growth,"S. cerevisiae deletion strains, locus YLR268W, strain sec22, stronger effect = lower value",1
same,normalized growth,"S. cerevisiae deletion strains, locus YLR320W, strain mms22, stronger effect = lower value",0.983
same,normalized growth,"S. cerevisiae deletion strains, locus YLR330W, strain CHS5, stronger effect = lower value",1
same,normalized growth,"S. cerevisiae deletion strains, locus YLR342W, strain FKS1 (second series), stronger effect = lower value",1
same,normalized growth,"S. cerevisiae deletion strains, locus YLR342W, strain FKS1, stronger effect = lower value",1
same,normalized growth,"S. cerevisiae deletion strains, locus YLR357W, strain rsc2, stronger effect = lower value",1.03
same,normalized growth,"S. cerevisiae deletion strains, locus YLR370C, strain arc18, stronger effect = lower value",1.01
same,normalized growth,"S. cerevisiae deletion strains, locus YLR371W, strain rom2, stronger effect = lower value",1
same,normalized growth,"S. cerevisiae deletion strains, locus YLR384C, strain iki3, stronger effect = lower value",1.03
same,normalized growth,"S. cerevisiae deletion strains, locus YLR418C, strain cdc73, stronger effect = lower value",1
same,normalized growth,"S. cerevisiae deletion strains, locus YML016C, strain PPZ1, stronger effect = lower value",0.997
same,normalized growth,"S. cerevisiae deletion strains, locus YML032C, strain rad52, stronger effect = lower value",1
same,normalized growth,"S. cerevisiae deletion strains, locus YML120C, strain ndi1, stronger effect = lower value",1
same,normalized growth,"S. cerevisiae deletion strains, locus YML124C, strain tub3, stronger effect = lower value",0.998
same,normalized growth,"S. cerevisiae deletion strains, locus YMR058W, strain fet3, stronger effect = lower value",1.01
same,normalized growth,"S. cerevisiae deletion strains, locus YMR078C, strain ctf18, stronger effect = lower value",1.02
same,normalized growth,"S. cerevisiae deletion strains, locus YMR125W, strain sto1, stronger effect = lower value",0.99
same,normalized growth,"S. cerevisiae deletion strains, locus YMR129W, stronger effect = lower value",1.01
same,normalized growth,"S. cerevisiae deletion strains, locus YMR205C, strain PFK2, stronger effect = lower value",1
same,normalized growth,"S. cerevisiae deletion strains, locus YMR223W, strain ubp8, stronger effect = lower value",1.03
same,normalized growth,"S. cerevisiae deletion strains, locus YMR231W, strain pep5, stronger effect = lower value",1.02
same,normalized growth,"S. cerevisiae deletion strains, locus YMR263W, strain SAP30, stronger effect = lower value",0.994
same,normalized growth,"S. cerevisiae deletion strains, locus YMR307W, strain GAS1, stronger effect = lower value",0.995
same,normalized growth,"S. cerevisiae deletion strains, locus YNL067W, strain RPL9B, stronger effect = lower value",0.992
same,normalized growth,"S. cerevisiae deletion strains, locus YNL071W, strain lat1, stronger effect = lower value",1.01
same,normalized growth,"S. cerevisiae deletion strains, locus YNL128W, strain TEP1, stronger effect = lower value",1.01
same,normalized growth,"S. cerevisiae deletion strains, locus YNL183C, strain NPR1, stronger effect = lower value",0.969
same,normalized growth,"S. cerevisiae deletion strains, locus YNL209W, strain ssb2, stronger effect = lower value",1
same,normalized growth,"S. cerevisiae deletion strains, locus YNL233W, strain BNI4, stronger effect = lower value",0.985
same,normalized growth,"S. cerevisiae deletion strains, locus YNL248C, strain rpa49, stronger effect = lower value",1.02
same,normalized growth,"S. cerevisiae deletion strains, locus YNL250W, strain rad50, stronger effect = lower value",1.03
same,normalized growth,"S. cerevisiae deletion strains, locus YNL271C, strain bni1, stronger effect = lower value",1.02
same,normalized growth,"S. cerevisiae deletion strains, locus YNL298W, strain CLA4, stronger effect = lower value",1.02
same,normalized growth,"S. cerevisiae deletion strains, locus YNL307C, strain MCK1, stronger effect = lower value",1.01
same,normalized growth,"S. cerevisiae deletion strains, locus YNL322C, strain KRE1 (second series), stronger effect = lower value",0.976
same,normalized growth,"S. cerevisiae deletion strains, locus YNR049C, strain mso1, stronger effect = lower value",1.02
same,normalized growth,"S. cerevisiae deletion strains, locus YNR052C, strain pop2, stronger effect = lower value",1.01
same,normalized growth,"S. cerevisiae deletion strains, locus YOL006C, strain TOP1, stronger effect = lower value",0.995
same,normalized growth,"S. cerevisiae deletion strains, locus YOL012C, strain htz1",0.863
same,normalized growth,"S. cerevisiae deletion strains, locus YOL147C, strain pex11, stronger effect = lower value",1.01
same,normalized growth,"S. cerevisiae deletion strains, locus YOR001W, strain rrp6, stronger effect = lower value",0.99
same,normalized growth,"S. cerevisiae deletion strains, locus YOR061W, strain CKA2, stronger effect = lower value",0.996
same,normalized growth,"S. cerevisiae deletion strains, locus YOR069W, strain VPS5, stronger effect = lower value",1.01
same,normalized growth,"S. cerevisiae deletion strains, locus YOR070C, strain gyp1, stronger effect = lower value",1.01
same,normalized growth,"S. cerevisiae deletion strains, locus YOR080W, strain dia2, stronger effect = lower value",1.01
same,normalized growth,"S. cerevisiae deletion strains, locus YOR083W, strain WHI5, stronger effect = lower value",1.01
same,normalized growth,"S. cerevisiae deletion strains, locus YOR106W, strain vam3, stronger effect = lower value",1.03
same,normalized growth,"S. cerevisiae deletion strains, locus YOR136W, strain idh2, stronger effect = lower value",1.01
same,normalized growth,"S. cerevisiae deletion strains, locus YOR144C, strain elg1, stronger effect = lower value",1.01
same,normalized growth,"S. cerevisiae deletion strains, locus YOR184W, strain ser1, stronger effect = lower value",0.999
same,normalized growth,"S. cerevisiae deletion strains, locus YOR231W, strain MKK1, stronger effect = lower value",0.998
same,normalized growth,"S. cerevisiae deletion strains, locus YOR265W, strain rbl2, stronger effect = lower value",1.01
same,normalized growth,"S. cerevisiae deletion strains, locus YOR270C, strain vph1, stronger effect = lower value",0.954
same,normalized growth,"S. cerevisiae deletion strains, locus YOR290C, strain snf2, stronger effect = lower value",1.01
same,normalized growth,"S. cerevisiae deletion strains, locus YOR316C, strain cot1, stronger effect = lower value",0.999
same,normalized growth,"S. cerevisiae deletion strains, locus YPL051W, strain arl3, stronger effect = lower value",1.01
same,normalized growth,"S. cerevisiae deletion strains, locus YPL055C, strain LGE1, stronger effect = lower value",0.974
same,normalized growth,"S. cerevisiae deletion strains, locus YPL078C, strain atp4, stronger effect = lower value",1.01
same,normalized growth,"S. cerevisiae deletion strains, locus YPL106C, strain sse1, stronger effect = lower value",0.996
same,normalized growth,"S. cerevisiae deletion strains, locus YPL240C, strain hsp82, stronger effect = lower value",1.01
same,normalized growth,"S. cerevisiae deletion strains, locus YPL256C, strain CLN2, stronger effect = lower value",0.969
same,normalized growth,"S. cerevisiae deletion strains, locus YPR119W, strain clb2, stronger effect = lower value",1
same,normalized growth,"S. cerevisiae deletion strains, locus YPR141C, strain kar3, stronger effect = lower value",1.01
same,normalized growth,"S. cerevisiae deletion strains, locus YPR163C, strain tif3, stronger effect = lower value",0.997
same,normalized growth,"S. cerevisiae deletion strains, locus YPR167C, strain met16, stronger effect = lower value",1.01
same,normalized growth,"S. cerevisiae deletion strains, strain wtn01, stronger effect = lower value",1.05
same,normalized growth,"S. cerevisiae strains, strain wild type, stronger effect = lower value",1
